# From PubChem BioAssay AID720522 (National Center for Advancing Translational Sciences (NCATS), 2013)
# Among all 1,400 compounds or so, about 60 (4%) were called active. About 7% were inconclusive and are not listed. Calls follow the shape of the dose curve; as a rule, active = well fitted inhibition curve with a large enough effect; inconclusive = small, poorly fitted or top-dose-only effect; inactive = flat fitted curve, though single readings scatter. The list is a sample of the results. A call without a number means that no potency is given here.
# Target: Luciferin 4-monooxygenase (Photinus pyralis) (UniProt P08659)
# Sequence (P08659 whole entry, looked up): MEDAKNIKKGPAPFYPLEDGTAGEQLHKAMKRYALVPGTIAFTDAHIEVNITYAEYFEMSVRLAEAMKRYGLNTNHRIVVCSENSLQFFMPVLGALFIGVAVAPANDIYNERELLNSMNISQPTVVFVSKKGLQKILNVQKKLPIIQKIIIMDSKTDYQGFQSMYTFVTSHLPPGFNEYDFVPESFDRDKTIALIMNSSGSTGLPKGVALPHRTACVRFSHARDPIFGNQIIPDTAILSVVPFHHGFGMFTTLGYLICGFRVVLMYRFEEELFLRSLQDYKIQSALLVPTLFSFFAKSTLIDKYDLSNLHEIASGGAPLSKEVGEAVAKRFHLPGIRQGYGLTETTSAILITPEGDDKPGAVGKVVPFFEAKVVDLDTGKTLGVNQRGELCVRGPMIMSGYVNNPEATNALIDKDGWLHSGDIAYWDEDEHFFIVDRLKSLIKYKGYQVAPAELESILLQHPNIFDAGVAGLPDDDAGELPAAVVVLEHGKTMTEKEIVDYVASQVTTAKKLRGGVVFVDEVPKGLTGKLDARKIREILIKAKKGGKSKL
# Test: Nrf2 qHTS screen for inhibitors: Purified Fluc Biochemical Counterscreen for Hit Validation; also: nearly all actives have a fitted effect of over 65% in size
# Details: purified firefly luciferase, luminescence inhibition; series mostly up to 57.5 µM
# Source text: Nrf2 is a transcription factor that maintains cellular redox homoestasis and protects cells from xenobiotics. Nrf2 binds to the antioxidant response element (ARE) to induce gene expression of a broad spectrum of genes that encode for antioxidants. […] Finding a small molecule that act as an inhibitor of Nrf2 function would represent a novel therapeutic target that could lead to improvement in survival of patients undergoing chemo- and/or radio- therapy.
# A biochemical assay in 1536 well format was developed and utilized to remove compounds that inhibit the luciferase reporter (Fluc) rather than the Nrf2 enzyme. Inhibition of this assay = false positive inhibition of Nrf2.
# NIH Chemical Genomics Center [NCGC]
# NIH Molecular Libraries Probe Centers Network [MLPCN]
# Assay Submitter (PI): Shyam Biswal, Johns Hopkins University
# [1] Shibata T., et al., Genetic alteration of Keap1 confers constitutive Nrf2 activation and resistance to chemotherapy in gallbladder cancer. Gastroenterology, 2008.
# [2] Sjoblom T., et al., The consensus coding sequences of human breast and colorectal cancers. Science, 2006.
# Three microliter of substrate solution containing 50mM Tris acetate, 13.3 mM Mg-acetate, 0.01mM ATP, 0.01% Tween, 0.05% BSA and 0.01mM D-Luciferin (Sigma, #L9504) was dispensed into 1536 well white solid bottom assay plate (Greiner Bio, #789173-F). Twenty-three nanoliter of compounds dissolved in DMSO at different concentrations was added to the plate using a Kalypsys 1536-pin tool. Then 1 uL of firefly luciferase reagent containing 50mM Tris-acetate and 0.04uM P. pyralis luciferase (Sigma, #L9506) was added. The final DMSO concentration was maintained at 0.56%. Luminescence signal was acquired using the PerkinElmer Viewlux plate reader after incubation at room temperature for 10 minutes.
# Potency is read from the fitted curve at half-maximal effect.
row,SMILES,Potency
1,CC(=NNC(=S)N1CCCCCC1)c1ccccn1,12 µM (active)
2,CCCCCCCCn1c2c(c(=N)c3c1CCC3)CCCC2,inactive
3,CNC(=O)c1cccc2nc3ccccc3nc12,inactive
4,Cc1cc(C)cc(NS(=O)(=O)c2ccc(Oc3ncc(C(F)(F)F)cc3Cl)cc2)c1,inactive
5,CC(=O)N1c2ccc(S(=O)(=O)N3CCCC(C(=O)NCc4ccc(Cl)cc4)C3)cc2CC1C (configuration not stated),inactive
6,CCCOc1ccc(Cc2c(Cl)nc(SC)nc2NC)cc1,inactive
7,COc1cccc(-c2nc(CS(=O)(=O)CC(=O)N3CCN(c4cc(C)ccc4C)CC3)c(C)o2)c1,inactive
8,Cc1ccc(NS(=O)(=O)c2cccs2)cc1S(=O)(=O)N1CCCCCC1,inactive
9,COc1ccc(OC)c(Cc2cnc3nc(N)nc(N)c3c2C)c1,inactive
10,Cc1cc(C(=O)NC2CCCc3c2cnn3-c2cccc(C)c2C)c(C)o1 (configuration not stated),inactive
11,O=C(CC(O)(C(F)(F)F)C(F)(F)F)Nc1ccc(Cl)c(Cl)c1,inactive
12,Cn1nccc1C(=O)NC1CCCc2c1cnn2-c1ccc(F)cc1F (configuration not stated),inactive
13,CCCCNc1nc2c(c(=O)n(C)c(=O)n2C)n1Cc1cccc(OC)c1,inactive
14,CC1(C)CC(N2CCN(C(c3ccccc3)c3ccccc3)CC2)=CC(=[N+]2CCCCC2)C1,inactive
15,COc1ccc(N2CCN(C(=O)CSCc3nc(-c4ccccc4Cl)oc3C)CC2)cc1,inactive
16,O=C(OCCOc1ccccc1Cl)c1cc(S(=O)(=O)N2CCCCC2)ccc1N1CCOCC1,inactive
17,Cc1c(Cl)cccc1NC(=O)Cn1cc(C(=O)c2cccs2)c2ccccc21,inactive
18,CC1(C)O[C@@H]2CC3C4C[C@H](F)C5=CC(=O)C=CC5(C)C4C(O)CC3(C)[C@]2(C(=O)CO)O1 (some centres not stated),inactive
19,Cc1nc(N2CCOCC2)c2c(C)c(C(=O)Nc3ccc(C(F)(F)F)cc3)sc2n1,inactive
20,O/N=C(\C[n+]1ccccc1)c1ccc(Br)cc1,inactive
21,CCCN(c1ccc(C(C)C)cc1)S(=O)(=O)c1c(C)[nH]c(=O)[nH]c1=O,inactive
22,CN(C)c1ccc(/C=C/c2sc3ccccc3[n+]2CCCCBr)cc1,inactive
23,CCCOc1ccc(C(=O)Nc2ccc3oc(-c4cccc(Cl)c4Cl)nc3c2)cc1,inactive
24,Cc1ccc(NC(=O)C2CC(=O)N(c3ccc4c(c3)OCCO4)C2)cc1S(=O)(=O)N1CCCCCC1 (configuration not stated),inactive
25,COc1ccc(CC(=O)Nc2nc(-c3ccc(F)c(F)c3)cs2)cc1OC,inactive
26,CCOc1ccc(S(=O)(=O)N2CCCCC2)cc1NC(=O)CN1CCCC1c1cccs1 (configuration not stated),inactive
27,Cc1ccc(S(=O)(=O)N2C[C@@H]3CCCC[C@@H]3[C@@H](C)[C@H]2c2cn(Cc3ccccc3)c3ccc(F)cc23)cc1,inactive
